# Calls of active or inactive are those of the source. How the source made its calls: active means hit-call score of the fitted dose curve at least 0.9, where 1 is the maximum; inactive means score below 0.9.
# Read-out: Interleukin 6 Receptor (IL6R), IL6R (gene 3570)
# Assay: LTEA_HepaRG_IL6R: Life Technologies and Expression Analysis (LTEA) Assay for Interleukin 6 Receptor (IL6R) using HepaRG (AID 2283510);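 on AC50: TaqMan qRT-PCR signal normalized to ACTB GAPDH and POLR2A housekeeping genes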
# Conditions: mRNA level, 48 h; actives raise or lower the signal
# Procedure: LTEA_HepaRG is a cell based, multiplexed-readout assay that uses HepaRG, a human liver cell line, with measurements taken at 48 hours after chemical dosing on a 96-well plate.LTEA_HepaRG_IL6R is one of 102 assay component(s) measured in the LTEA HepaRG cell culture assay. It is a marker of Inflammation.Data from the assay component LTEA_HepaRG_IL6R was analyzed into 1 endpoint. This assay endpoint, LTEA_HepaRG_IL6R, was analyzed with bidirectional fitting relative to DMSO as the negative control and baseline of activity. Using a type of inducible reporter, measures of mRNA induction for gain or loss-of-signal activity can be used to understand regulation of transcription factor activity. To generalize the intended target to other relatable targets, this assay endpoint is annotated to the cytokine receptor intended target family, where the subfamily is JAK-STAT cytokine receptor.
# A total of 1060 chemcials from the ToxCast library were tested in eight-point concentration-response experiments. Cell culture and cytotoxicity assays were conducted at Thermo Fisher Scientific's Custom Services facility (Madison, WI). A single lot of human HepaRG cells (Thermo Fisher Scientific, Frederick, MD) was used for the cell culture experiments. 96-well format collagen type I coated plates of human HepaRG cells were prepared using established methods. Briefly, cryopreserved HepaRG cells were thawed, plated at a density of approximately 100,000 cells/well in HepaRG Thaw, Plate, and General Purpose media (HPRG770, Thermo Fisher Scientific), and incubated for 48 hours. 0.5% DMSO was selected as vehicle control to balance the requisite need of DMSO in HepaRG cultures to maintain differentiation (for example, baseline metabolism, proportions of hepatocytes vs. cholangiocytes), while enabling further hepatic receptor pathway activation (for example, PXR and CAR) in response to chemical exposure. 48 hours after plating, the culture medium was replaced with HepaRG Serum-Free Incudtion Media. Cells were exposed to each test chemical in duplicate and maintained in CO2 incubators for another 48 hours. Chemical plates were thawed to room temperature and 200x concentrations of treatment groups were prepared. 8-point conentration-reponse curves were made with the highest exposure at 100 uM, followed by half-log dilutions, all in 0.5% DMSO. Each test plate contained variouse controls, induction positive controls (1mM phenobarbital), cytotoxicity positive controls ([…] aflatoxin B1), vehicle controls (0.5% DMSO), and total lysis controls (0.5% DMSO). Cell morphology images were taken using an Essen IncuCyte FLR automated microscope, with six 96-well plates imaged in about 24 minutes. Images were captured and exported and JPEG files. Spent culture media was transfered to black-well plates for the LDH assay, and remaining media was sorted at -80 C for later use. Cells were treated with RLT buffer and frozen until shipped for gene expression analysis. Total RNA was isolated from the cell suspension in 75 uL of Buffer RLT (Qiagen, Germantown, MD 20874) by Quintiles/Expression Analysis (Durham, NC) using a custom isolation procedure. Total RNA from each plate well was transferred to a preamplification plate. Fluidigm's 96.96 Dynamic ArrayTM (Fluidigm, Amsterdam, the Netherlands) technology was used for gene expression analyses by quantitative reverse transcription polymerase chain reaction (qRT-PCR, performed by Quintiles/Expression Analysis, Durham, NC)89. Standard TaqManTM Assays (Applied Biosystems/ThermoFisher Scientific, Foster City, CA) were used to assess the expression of 93 genes selected based on their selectivity and sensitivity to important hepatic receptors known to be modulated by environmental chemicals; importance in human hepatocyte functionality; and hepatotoxicity. […]
Structure (SMILES),outcome,AC50
CCCCC(O)(Cn1cncn1)c1ccc(Cl)cc1Cl (stereo not given),inactive,
COc1ccc(-c2ccccc2)cc1NNC(=O)OC(C)C,inactive,
COCC(=O)N(c1c(C)cccc1C)C(C)C(=O)OC (stereo not given),inactive,
Nc1c(Cl)c(F)nc(OCC(=O)O)c1Cl,inactive,
CS(=O)(=O)c1ccc(C(=O)C2C(=O)CCCC2=O)c([N+](=O)[O-])c1,inactive,
CCCN(CC)CC1COC2(CCC(C(C)(C)C)CC2)O1 (stereo not given),inactive,
CN=C=S,inactive,
CCSC(=O)N1CCCCCC1,inactive,
N#Cc1c(Cl)cccc1Cl,inactive,
COc1cc(Cl)c(OC)cc1Cl,inactive,
CCOP(=S)(OCC)Oc1nc(Cl)n(C(C)C)n1,,12.2 µM (active)
COP(=S)(OC)SCn1nnc2ccccc2c1=O,inactive,
COCc1cnc(C2=NC(C)(C(C)C)C(=O)N2)c(C(=O)O)c1 (stereo not given),inactive,
CCNP(=S)(OC)O/C(C)=C/C(=O)OC(C)C (stereo not given),inactive,
CC(C)C1(C)N=C(c2ncccc2C(=O)O)NC1=O (stereo not given),inactive,
CC(C)(C)C(=O)C(Oc1ccc(Cl)cc1)n1cncn1 (stereo not given),inactive,
CCN(CC)c1nc(C)cc(OP(=S)(OC)OC)n1,inactive,
CS(=O)(=O)c1cc(C(F)(F)F)ccc1C(=O)c1cnoc1C1CC1,inactive,
Cc1nc(N(C)C)nc(OC(=O)N(C)C)c1C,inactive,
CC(C)NC(=O)N1CC(=O)N(c2cc(Cl)cc(Cl)c2)C1=O,,2.86 µM (active)

Structure (SMILES),outcome,AC50
C=CCOC(=O)C(C)(C)OC(=O)c1cc(-n2c(=O)cc(C(F)(F)F)n(C)c2=O)ccc1Cl,inactive,
CCCC(=NOCC)C1=C(O)CC(CC(C)SCC)CC1=O (stereo not given),inactive,
CCNC(=O)NC(=O)C(C#N)=NOC,inactive,
CCCCC(C#N)(Cn1cncn1)c1ccc(Cl)cc1 (stereo not given),inactive,
COc1cc(OC)nc(NC(=O)NS(=O)(=O)c2ncccc2OCC(F)(F)F)n1,inactive,
COC(=O)NC(=S)Nc1ccccc1NC(=S)NC(=O)OC,inactive,
N#CN=C1SCCN1Cc1ccc(Cl)nc1,inactive,
CC(C)Oc1cccc(NC(=O)c2ccccc2C(F)(F)F)c1,inactive,
CCN(CC)C(=O)C(C)Oc1cccc2ccccc12 (stereo not given),,20.3 µM (active)
O=C(O)c1c(Cl)ccc2cc(Cl)cnc12,inactive,
Clc1cccc(C(Cl)(Cl)Cl)n1,inactive,
Cc1cnc(C2=NC(C)(C(C)C)C(=O)N2)c(C(=O)O)c1 (stereo not given),inactive,
O=P(O)(O)CCCl,inactive,
CCOc1nc(C(Cl)(Cl)Cl)ns1,,0.987 µM (active)
COP(=O)(OC)O/C(C)=C/C(=O)N(C)C,inactive,
CC1(C)C(C(=O)OC(C#N)c2cccc(Oc3ccccc3)c2)C1(C)C (stereo not given),inactive,
Nc1c(Cl)c(Cl)nc(C(=O)O)c1Cl,inactive,
Cc1cc(C)nc(Nc2ccccc2)n1,inactive,
Nc1cnn(-c2ccccc2)c(=O)c1Cl,inactive,
CCC(C)n1c(=O)[nH]c(C)c(Br)c1=O (stereo not given),,6.3 µM (active)

# Reference: PubChem BioAssay (EPA / NIEHS)
